Screens as filed in PubChem BioAssay.
Hits are enriched below; roughly 2.4% of the tested compounds scored in any of these assays.
D2 ag-1: HTS Assay for Allosteric Agonists of the Human D2 Dopamine Receptor: Primary Screen for Agonists; activation, % at 2 µM; AID 485358, 2010; HEK293 T-REx D2 cells, calcium flux agonist mode; D(2) dopamine receptor (Homo sapiens), P14416; 0.53% of 340,000 active;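 active means activation over 3 SD above normal in the single-dose calcium agonist read, cut at about 30% in these data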; further: 0% is about no effect
Target sequence (P14416 whole entry, looked up): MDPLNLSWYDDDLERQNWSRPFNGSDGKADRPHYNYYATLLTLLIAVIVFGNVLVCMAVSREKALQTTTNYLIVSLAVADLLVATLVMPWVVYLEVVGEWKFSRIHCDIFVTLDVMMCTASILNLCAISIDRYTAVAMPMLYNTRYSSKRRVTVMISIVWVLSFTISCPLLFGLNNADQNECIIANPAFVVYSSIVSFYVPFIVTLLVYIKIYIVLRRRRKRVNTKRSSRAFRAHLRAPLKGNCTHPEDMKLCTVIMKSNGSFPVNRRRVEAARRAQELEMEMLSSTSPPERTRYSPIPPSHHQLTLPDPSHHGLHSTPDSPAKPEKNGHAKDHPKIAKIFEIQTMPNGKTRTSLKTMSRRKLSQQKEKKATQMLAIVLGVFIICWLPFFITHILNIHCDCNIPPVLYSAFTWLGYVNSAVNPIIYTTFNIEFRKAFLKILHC
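Tetracycline-induced HEK293 Trex cells with D2 receptor force-coupled to calcium signaling, plated overnight at 30 C and loaded with no-wash calcium dye. Calcium flux read kinetically for 180 s after compound addition; responses flag agonists.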
D2 ag-2: Beta-Arrestin HTS for Positive Allosteric Modulators of the Human D2 Dopamine Receptor: Agonists; D(2) dopamine receptor (Homo sapiens), P14416; DiscoveRx PathHunter D2 beta-arrestin, luminescence, 90 min; 100% = 57 uM dopamine signal; activation, % (concentration not given with the values); 0.084% of 360,000 active; AID 624465, 2012; in the data active means activation above about 40%; inconclusive means between about 15% and that limit
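Agonist mode: compounds alone added to overnight-plated D2 PathHunter cells for 90 min at 37 C, with 57 uM final dopamine (EC100) defining full response. Beta-arrestin recruitment detected by chemiluminescent reagent, read after 1 h at ambient temperature.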
D2 PAM-1: HTS Assay for Positive Allosteric Modulators of the Human D2 Dopamine Receptor: Primary Screen for Potentiators. HEK293 T-REx D2, calcium flux, EC20 dopamine potentiation. potentiation, % at 10 µM. 0.34% of 340,000 active. AID 485347, 2010;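 active means potentiation over 3 SD above the plate norm, cut at about 30% in these data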; further: 0% is about no effect
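Potentiation of an EC20 dopamine calcium response measured kinetically over 180 s, after a preceding 180 s compound-only read flagging agonists. Cells: inducible Hek293 Trex D2 line, 4000/well, cultured overnight at 30 C before dye loading.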
D2 PAM-2: Beta-Arrestin HTS for Positive Allosteric Modulators of the Human D2 Dopamine Receptor: Potentiators; DiscoveRx D2 beta-arrestin cells, luminescence, 90 min; 100% = 57 uM dopamine signal; D(2) dopamine receptor (Homo sapiens), P14416; potentiation, % (concentration not given with the values); 0.23% of 360,000 active; in the data active means potentiation above about 50%; inconclusive means mostly about 30% to 49%
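PathHunter beta-arrestin assay in DiscoveRx D2 cells. Compounds were added with an EC20 of dopamine (50 nM final) for 90 min at 37 deg C. Luminescence was read 1 h after detection reagent, with 57 uM dopamine as the EC100 control.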
D2 antagonist: HTS Assay for Allosteric Antagonists of the Human D2 Dopamine Receptor: Primary Screen for Antagonists; HEK293 TREx D2 cells, calcium flux, dopamine EC80; inhibition, % at 10 µM; 2% of 340,000 active; AID 485344, 2010; in the data active means inhibition above about 30%; inactive means below that, where a call was filed; further: 0% is about no effect
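In this primary screen, negative modulation is detected by tracking calcium flux after an EC80 dopamine challenge in inducible HEK293 T-REx D2 cells preexposed to test compound for 180 s.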
D3 ag: qHTS of D3 Dopamine Receptor Agonist: D3 Dopamine Receptor B-arrestin Agonist Confirmatory Assay | AID 720506, 2013 | 4% of 2,300 active | DiscoveRx D3 beta-arrestin cells, luminescence, 90 min | shares compounds with D2 ag-1 | Potency, µM (highest dose often 76.9 µM), inactives show at the top dose activation, actives largely listed as activators;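 further: potency means the concentration at half of the fitted maximal effect; 100% = dopamine control response; nearly all actives have a fitted effect of over 70% in size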
D2 ag-3: qHTS of D3 Dopamine Receptor Agonist: D2 Dopamine Receptor B-arrestin Agonist Counterscreen | shares compounds with D2 ag-1 | DiscoveRx PathHunter D2 beta-arrestin, luminescence, 90 min; response scale: percent relative to full dopamine signal | Potency, µM (series often up to 76.9 µM), without a hit: at the highest dose activation, most hits filed as activators | 5.9% of 2,300 active; further: potency means the concentration at half of the fitted maximal effect; % of control where 0% means no effect; nearly all actives have a fitted effect of over 70% in size
Numbers without * were called inactive; ? = inconclusive; . = not tested or not shown. Unless noted, the call rests on the fitted dose curve; in most records, active means well fitted activation curve with a large enough effect; inconclusive means small, poorly fitted or top-dose-only effect; inactive means flat fitted curve, though single readings scatter.

SMILES	D2 ag-1	D2 ag-2	D2 PAM-1	D2 PAM-2	D2 antagonist	D3 ag	D2 ag-3
CC(C)(C)c1cc(C=C(C#N)C#N)cc(C(C)(C)C)c1O	7.3	-9.2	-3.0	-12.4	20.0	?	0.6%
Clc1ccccc1N1CCN(Cc2ccc3c(c2)OCO3)CC1	71.3*	5.8	-16.6	-0.4	60.2*	8.3%	?
CNC(=S)NC1CC2CCCC(C1)N2CC(C)C (configuration not stated)	.	0.1	.	-14.9	.	.	.
COc1ccccc1N1CCN(Cc2cccc(OC)c2O)CC1	74.0*	8.9	-28.5	-5.6	81.3*	-5.7%	19.2%
O=[N+]([O-])c1cccc(CCl)c1	0.0	-6.4	-4.0	-30.1	-0.1	.	.
N#Cc1ccccc1NC(=O)c1cccn(Cc2ccccc2)c1=O	0.6	.	16.7	.	.	.	.
CCc1ccc(CNCCc2c[nH]c3ccccc23)cc1	7.4	-3.0	-15.9	-77.5	14.1	-14.0%	-1.0%
Cc1ccc2c(c1)C1CN(C)CCC1N2C(=O)/C=C/c1ccc2c(c1)OCO2 (configuration not stated)	0.3	-2.2	-10.3	-10.9	21.4	.	.
Cc1cccc(CN2CC=C(c3noc(CCC(=O)Nc4ccc(C)c(F)c4)n3)CC2)c1	0.6	.	-7.3	.	.	.	.
Fc1ccccc1N1CCN(Cc2ccc3c(c2)OCO3)CC1	78.4*	42.4*	-21.2	10.5	88.4*	?	?
CC(C(N)=O)N1CC(c2ccccc2)CC1=O (configuration not stated)	45.1*	1.2	-18.8	-11.7	0.4	-0.4%	-1.8%
CSc1ccc(C(=O)C2CCCN(C)C2)cc1 (configuration not stated)	-0.3	0.6	-10.6	-12.2	1.3	.	.
COC(=O)C1=C(c2ccc(F)cc2OCc2ccccc2)C[C@@H]2CC[C@H]1N2C(=O)NCc1ccccc1Cl	-0.3	1.0	16.9	-21.2	-21.6	-1.4%	-1.6%
N#C/C=C/C#N	0.4	1.8	4.7	-1.2	3.2	-1.6%	-4.6%
Cc1cccc(-n2c(/C=C/c3cn(C)c4ccccc34)nc3ccccc3c2=O)c1	-0.1	.	-4.0	.	.	.	.
Cc1ccc(-c2cc(-c3ccc(C)cc3)[n+](-c3ccccc3)c(-c3ccc(C)cc3)c2)cc1	28.0	4.0	1.2	-88.3	48.9*	15.9%	18.0%
CC(=O)N1CCC2(CC1)CC(=O)c1cc(OCC(=O)N3CCN(C)CC3)ccc1O2	0.1	-0.9	-3.4	-5.3	-3.9	.	.
COC(=O)C1=C(c2ccc(-c3ccccc3)c(F)c2)C[C@@H]2CC[C@H]1N2C(=O)NCCOc1ccccc1Cl	0.2	-3.4	-5.4	-15.8	-7.8	-1.1%	0.3%
CCCN1CC[C@@H]2c3cc(O)ccc3CC[C@@H]21	65.6*	7.3	-11.3	-4.9	73.0*	?	?
